# Beta apoptosis: beta cell apoptosis inhibition; AID 435005; protection from apoptosis, % (test concentration not listed); 300,000 tested, 0.8% active; INS-1E cytokine-induced death, ATP luminescence, 48 h; percent of positive-control rescue, neutral wells zero;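 active means Every replicate reaches about 75%, or at least half do and their mean reaches it too, limit read from the data; inconclusive means At least half of replicates reach the limit but their mean does not; inactive means Under half of replicates reach the limit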;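 further: 0% = cytokine-treated negative control wells and 100% = positive control rescue; higher means more ATP so stronger rescue from cytokine killing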
# MPTP inh: blocks calcium-induced mitochondrial swelling. AID 602449. 360,000 tested, 1.4% active. isolated mouse mitochondria, Ca2+ swelling absorbance, 30 min. inhibition, % at 10 µM;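 active means inhibition of 50% or more, scaled per plate between neutral and stimulator controls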;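 further: 0% = DMSO wells given calcium and 100% = 1 mM EGTA wells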
# Mdm2 MdmX PPI: human Mdm2/MdmX binding inhibition | O15151+Q00987 | SaOS-2 split-luciferase Mdm2/MdmX complementation, luminescence | inhibition, % at 8 µM | 330,000 tested, 3% active;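 active means inhibition of at least 50% at 8 µM in the primary screen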
# Calb FLC: C. albicans growth modulation with fluconazole. C. albicans CaCi-2 (fluconazole-resistant clinical isolate) + fluconazole, Alamar Blue growth, 48 h. growth inhibition, % (test concentration not listed). 300,000 tested, 0.57% active. AID 1979;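 active means growth inhibition above about 58% in most replicates, limit read from the data, passing the limit was not always enough; inconclusive means exactly half the replicates above a set limit; inactive means most replicates below a set limit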;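 further: all wells also contain fluconazole at 8 µg/ml as a sub-toxic cotreatment; 0% = median of DMSO wells and 100% = median of geldanamycin control wells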
# CSC inhib: cancer stem cell inhibition | cancer stem cell-like cells viability, luminescence | 300,000 tested, 1.1% active | AID 2717 | inhibition, % at 7.5 µM; in the data active means inhibition above about 75%; inconclusive means no clear call, values can overlap the other calls; tested in HMLE shEcad cells
# Mdm2 MdmX conf: confirmation of human Mdm2/MdmX interaction inhibitors; shares compounds with Mdm2 MdmX PPI; Mdm2-MdmX binding, luminescent assay; inhibition, % at 8 µM; 10,000 tested, 55% active; AID 489028; in the data active means inhibition above about 40%
# FLuc counter: full-length luciferase inhibition in Mdm2/MdmX counter-screen. AID 504607. 6,200 tested, 77% active. SaOS-2 full-length luciferase counterscreen, luminescence. inhibition, % at 8 µM. shares compounds with Mdm2 MdmX PPI;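 active means mean inhibition at 8 µM reaching about 37%, which flags the compound as non-specific, limit read from the data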;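 further: p53-null SaOS-2 cells with luciferase driven by a doxycycline-inducible promoter; compound on cells about two nights before reading with doxycycline added after day one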
# Starred values were filed as active, the others as inactive; ? = inconclusive; . = not tested or not shown. Rows were chosen to be rich in hits. Some 4.8% of all compounds tested hit in one or more screens of this group.
SMILES,Beta apoptosis,MPTP inh,Mdm2 MdmX PPI,Calb FLC,CSC inhib,Mdm2 MdmX conf,others
CNS(=O)(=O)c1ccc(CNC[C@H]2O[C@@H](n3cnc4c(=O)[nH]c(N)nc43)[C@H](O)[C@@H]2O)cc1,.,0,.,.,.,.,
COC(=O)c1ccc2nc(-c3ccc(C#N)cc3)c(Cc3cccc(Cl)c3)n2c1,.,0,.,.,.,.,
O=C(Nc1nc(-c2ccccn2)cs1)c1ccco1,32,0,51*,17,1,24,
COc1cc(OC)c2c(-c3ccccc3)cc(=O)oc2c1C(CCN1CCN(c2ccccc2)CC1)c1ccc(N(C)C)cc1 (stereo not drawn),1,5,15,-20,-6,.,
CC(C)C[C@H](NC(=O)c1nc[nH]c1C(=O)N[C@@H](CC(C)C)C(=O)OC(C)(C)C)C(=O)OCc1ccccc1,?,.,64*,14,46,-11,
Cc1ccc(NC(=O)c2ccc(N/N=C/c3cccc(O)c3)c([N+](=O)[O-])c2)cc1,63,7,77*,-6,48,48*,FLuc counter=76*
Cn1c(=O)[nH]c(=O)c2c1nc([N+](=O)[O-])n2Cc1ccccc1,98*,2,96*,36,49,79*,FLuc counter=56*
COc1cccc(-n2nnnc2S(C)(=O)=O)c1,-68,2,79*,105*,38,100*,FLuc counter=4
Cc1cc(C)c(C#N)c(SCc2nnc(-c3ccccc3)o2)n1,-1,2,85*,-8,.,91*,FLuc counter=49*
O=C(Nc1cccc(OC(F)(F)F)c1)c1cccc2c(-c3cccnc3)coc12,.,1,.,.,.,.,
COc1ccc(CCC(=O)OCC(=O)Nc2ccc(OC)c(OC)c2)cc1OC,-2,1,1,-9,-6,.,
O=c1[nH][nH]c2c1C(C1CCCCC1)OC(C1CCCCC1)C2 (stereo not drawn),.,3,.,.,.,.,
Cc1cccc(NC(=S)NNC(=O)c2ccccc2Br)c1,6,4,-48,-4,-8,.,
O=C(COc1ccc2c(c1)OCO2)Nc1nccs1,3,-2,-40,21,.,.,
COc1ccc(S(N)(=O)=O)cc1C(=O)NNC(=O)C1COc2ccccc2O1 (stereo not drawn),0,0,2,.,-18,.,
CSC(=S)NCc1cccnc1,9,1,79*,88*,35,73*,FLuc counter=39*
COc1ccc(-c2cc3c(=O)n(CC(=O)NCCCN4CCC(N5CCCCC5)CC4)ncn3n2)cc1,5,2,67*,.,18,26,
Cc1ccc(OCCNC(=O)c2cncc(Br)c2)cc1C,-12,3,60*,1,53,48*,FLuc counter=60*
CCN(CC)C1CCN(C(=O)c2ccc(OC3CCN(CCc4ccccc4)CC3)cc2)C1 (stereo not drawn),1,2,56*,-7,3,44*,FLuc counter=74*
C/C(=N/NC(=O)CN(c1ccccc1)S(=O)(=O)c1ccccc1)c1ccccc1O,109*,2,72*,2,28,60*,FLuc counter=27
O=C(OCc1cn([C@H]2CN(C(=O)c3cccs3)[C@@H](c3ccccc3)C[C@@H]2O)nn1)c1ccccc1,.,-1,.,.,.,.,
O=C(CCl)N1CCN(S(=O)(=O)Cc2ccccc2)CC1,-9,-2,71*,.,.,25,
O=C(CSc1nnc2c3ccccc3c3ccccc3c2n1)Nc1ccccc1F,-5,-1,76*,-4,14,-3,
CCC1CCc2sc(C(=O)NCC(c3ccccc3OC)N3CCCC3)cc2C1 (stereo not drawn),0,1,75*,.,-9,18,
COc1ccc(C(=O)N2CCc3ccccc3C2)cc1S(=O)(=O)N1CCCC1,.,2,.,.,.,.,
SMILES,Beta apoptosis,MPTP inh,Mdm2 MdmX PPI,Calb FLC,CSC inhib,Mdm2 MdmX conf,others
CC1=C(C(=O)N2CCCCCC2)CC(CC(=O)NCc2cccs2)C(=O)N1Cc1ccccc1 (stereo not drawn),.,1,.,.,.,.,
COC(=O)CCCC[C@@H]1O[C@H](CCc2ccccc2)CC2=C1C(=O)OC(C)(C)O2,.,0,.,.,.,.,
C/C(=N\NC(=O)c1nnn(-c2nonc2N)c1CN1CCOCC1)c1ccc(CC(C)C)cc1,-9,0,19,0,-5,.,
COc1ccc2oc(C(=O)NC(C)c3ccccn3)c(C)c2c1 (stereo not drawn),0,-1,4,.,.,.,
CCCCc1c(-c2cccc(Br)c2)ncn1CCc1ccccc1OC,.,5,.,.,.,.,
O=[N+]([O-])c1ccc(CS(=O)(=O)c2ccc(Cl)cc2)cc1,-4,0,.,7,9,.,
CC(C)c1ccc(-c2csc3ncnc(N4CCN(C)CC4)c23)cc1,12,-2,58*,-6,9,57*,FLuc counter=39*
Cc1ccc(-n2ncc3c(N4CCCC4)ncnc32)c(C)c1,.,-1,-9,36,-6,.,
O=c1c2ccccc2nnn1CSc1nnc2sc3ccccc3n12,2,.,53*,-12,-5,54*,FLuc counter=113*
COc1ccc(NC(=O)CSc2nc(C3CC3)nc3ccccc23)cc1,-1,0,60*,-13,.,39,
CC(C)c1ccc2c(c1)C(N1CCNCC1)Cc1ccc(F)cc1S2 (stereo not drawn),116*,.,62*,70,102*,34,
Cc1cc(Cl)ccc1NC(=S)NC1CCCC1,1,0,-8,-11,-16,.,
COc1ccc(N(C(=O)c2ccncc2)S(=O)(=O)c2ccc3c4c(cccc24)C(=O)N3C)cc1,-5,2,32,3,-7,.,
Cc1ccc(C(O)c2ncc(-c3ccc4ccccc4c3)[nH]2)cc1F (stereo not drawn),.,4,.,.,.,.,
CCCOc1ccc(C(=O)NNC(=O)c2cccc(S(=O)(=O)N3CCN(C(C)=O)CC3)c2)cc1OC,0,0,2,2,-4,.,
Cc1ccc(-c2cc(C(=O)N/N=C/c3ccccc3O)n[nH]2)o1,44,-1,53*,21,79*,53*,FLuc counter=47*
O=C(c1ccccc1)c1nn(-c2ccc(Cl)cc2)c(=O)cc1C(F)(F)F,11,-2,95*,17,108*,78*,FLuc counter=56*
COc1cc(OC)c2c(-c3cccc(-c4ccc(OC)c(OC)c4)c3)cc(=O)oc2c1,.,0,63*,.,.,52*,FLuc counter=86*
COc1ccc(Nc2ncnc3ccc(Br)cc23)cc1OC,-13,0,58*,1,3,64*,FLuc counter=31
Oc1ccc(-c2[nH]ncc2-c2ccc(Br)cc2)c(O)c1,3,1,56*,7,12,20,
CCCCC1(Cc2ccc([N+](=O)[O-])cc2)C(=O)N(c2ccccc2)N(c2ccccc2)C1=O,101*,44,97*,7,6,97*,FLuc counter=47*
Cc1cc(C)c(OCC(=O)Nc2nc(-c3ccccn3)cs2)c(C)c1,1,-1,53*,1,-6,33,FLuc counter=46*
